How the values were obtained:
Assay in all cases: relative induction of RFP reporter vs primary effector (background-corrected); higher = stronger activation of the biosensor
Conditions in all cases: inducer concentration 5 mM; 6 h; Cupriavidus necator H16; minimal medium + 0.4% gluconate
[1] = system: AcoR/P_H16_RS19445 acetoin biosensor (pEH052)
Description: (§1)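 C. necator H16 strains, each carrying one of 21 transcription factor/inducible promoter–mRFP biosensor plasmids, were grown in minimal medium in 96-well plates (robotic platform). Each was exposed to 46 structurally or metabolically related compounds at 5 mM at 30 °C. OD-normalised RFP fluorescence was read 6 h later and expressed as relative induction (%) = 100 × (FL compound − FL uninduced)/(FL primary inducer − FL uninduced); mean of n=4.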

[2] = system: AraC/P_araBAD L-arabinose biosensor (pEH176)
Description: as §1

[3] = system: BenM/P_H16_RS09790 benzoate biosensor (pEH148)
Description: as §1

[4] = system: FdsR/P_H16_RS03165 formate biosensor (pEH134)
Description: as §1

[5] = system: GabR/P_H16_RS23655 GABA biosensor (pEH256)
Description: as §1

[6] = system: HpdR/P_H16_RS18295 3-hydroxypropanoate biosensor (pEH010)
Description: as §1

[7] = system: KynR/P_H16_RS14030 L-kynurenine biosensor (pEH136)
Description: as §1

[8] = system: NahR/P_H16_RS08125 salicylate biosensor (pEH042)
Description: as §1

[9] = system: OapR/P_H16_RS01330 beta-alanine biosensor (pEH147)
Description: as §1

[10] = system: PcaQ/P_H16_RS30145 3,4-dihydroxybenzoate biosensor (pEH161)
Description: as §1

[11] = system: PhgR/P_H16_RS05530 phenylglyoxylate biosensor (pEH155)
Description: as §1

[12] = system: PhhR/P_H16_RS18365 L-phenylalanine biosensor (pEH137)
Description: as §1

[13] = system: SauR/P_H16_RS13695 sulfonatoacetate biosensor (pEH157)
Description: as §1

[14] = system: TtdR/P_H16_RS10665 tartrate biosensor (pEH083)
Description: as §1

[15] = system: XdhR/P_H16_RS05055 xanthine biosensor (pEH154)
Description: as §1

[16] = system: heterologous inducible system pEH002 (rhamnose/acrylate/cumate/itaconate set)
Description: as §1

[17] = system: heterologous inducible system pEH020 (rhamnose/acrylate/cumate/itaconate set)
Description: as §1

[18] = system: heterologous inducible system pEH040 (rhamnose/acrylate/cumate/itaconate set)
Description: as §1

[19] = system: heterologous inducible system pEH086 (rhamnose/acrylate/cumate/itaconate set)
Description: as §1
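Further: RFP excited at 585 nm with emission read at 620 nm, culture medium blanks subtracted from fluorescence and absorbance prior to normalisation.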

Compound | relative induction of RFP reporter [1] | relative induction of RFP reporter [2] | relative induction of RFP reporter [3] | relative induction of RFP reporter [4] | relative induction of RFP reporter [5] | relative induction of RFP reporter [6] | relative induction of RFP reporter [7] | relative induction of RFP reporter [8] | relative induction of RFP reporter [9] | relative induction of RFP reporter [10] | relative induction of RFP reporter [11] | relative induction of RFP reporter [12] | relative induction of RFP reporter [13] | relative induction of RFP reporter [14] | relative induction of RFP reporter [15] | relative induction of RFP reporter [16] | relative induction of RFP reporter [17] | relative induction of RFP reporter [18] | relative induction of RFP reporter [19]
NC(=O)CC[C@H](N)C(=O)O [L-glutamine] | -1.76% | -0.022% | -0.0444% | 4.9% | -2.05% | -0.13% | -0.513% | 0.00325% | -0.494% | -0.146% | -0.333% | -0.432% | 0.0183% | 0.541% | -0.666% | 0.00684% | -0.587% | -2.02% | 0.168%
O=C(O)c1ccc(O)cc1 [4-hydroxybenzoate] | 0.234% | -0.0125% | -0.00462% | 1.94% | -0.622% | 0.357% | -0.184% | 0.159% | -0.798% | 212% | -0.153% | -0.483% | -0.0101% | 0.895% | -0.191% | 0.0183% | -0.27% | -0.0264% | 0.318%
O=C(O)c1cc(=O)c2ccccc2[nH]1 [kynurenate] | -1.75% | -0.028% | -0.0535% | -9.16% | -2.49% | -0.379% | 0.25% | 0.0049% | -1.34% | 0.113% | -0.313% | -0.383% | 0.00396% | -0.284% | -0.96% | 0.00297% | -2.26% | -1.57% | -0.378%
O=C(O)CC(=O)C(=O)O [oxaloacetate] | 0.0874% | -0.00919% | -0.0305% | 2.96% | -0.991% | 0.0505% | -0.384% | 0.0244% | 0.302% | -0.0492% | -0.502% | -0.153% | 0.016% | -0.0827% | -0.199% | 0.0189% | -0.323% | -0.91% | -0.0639%

Reference: the supplement of paper PMC7057948, “A genome-wide approach for identification and characterisation of metabolite-inducible systems” (Nature Communications, 2020)
